In PubChem BioAssay AID504710 (Sanford-Burnham Center for Chemical Genomics, 2011):
A number with no mark means an inactive call. Active and inactive are the calls of the source.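 Rule for the calls: active = inhibition reaching about 16% in any single replicate (limit read from the data); inactive = the rest.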

Target: Hexokinase HKDC1 (Homo sapiens) (UniProt Q2TB90)
Test: HKDC1 hexokinase inhibitors, confirmation, biochemical, single concentration (AID 504710)
Details: recombinant HKDC1, G6PDH/diaphorase/resazurin fluorescence; at 20 µM; hits give high values

Chain of Hexokinase HKDC1 (Homo sapiens) (Q2TB90 whole entry, looked up): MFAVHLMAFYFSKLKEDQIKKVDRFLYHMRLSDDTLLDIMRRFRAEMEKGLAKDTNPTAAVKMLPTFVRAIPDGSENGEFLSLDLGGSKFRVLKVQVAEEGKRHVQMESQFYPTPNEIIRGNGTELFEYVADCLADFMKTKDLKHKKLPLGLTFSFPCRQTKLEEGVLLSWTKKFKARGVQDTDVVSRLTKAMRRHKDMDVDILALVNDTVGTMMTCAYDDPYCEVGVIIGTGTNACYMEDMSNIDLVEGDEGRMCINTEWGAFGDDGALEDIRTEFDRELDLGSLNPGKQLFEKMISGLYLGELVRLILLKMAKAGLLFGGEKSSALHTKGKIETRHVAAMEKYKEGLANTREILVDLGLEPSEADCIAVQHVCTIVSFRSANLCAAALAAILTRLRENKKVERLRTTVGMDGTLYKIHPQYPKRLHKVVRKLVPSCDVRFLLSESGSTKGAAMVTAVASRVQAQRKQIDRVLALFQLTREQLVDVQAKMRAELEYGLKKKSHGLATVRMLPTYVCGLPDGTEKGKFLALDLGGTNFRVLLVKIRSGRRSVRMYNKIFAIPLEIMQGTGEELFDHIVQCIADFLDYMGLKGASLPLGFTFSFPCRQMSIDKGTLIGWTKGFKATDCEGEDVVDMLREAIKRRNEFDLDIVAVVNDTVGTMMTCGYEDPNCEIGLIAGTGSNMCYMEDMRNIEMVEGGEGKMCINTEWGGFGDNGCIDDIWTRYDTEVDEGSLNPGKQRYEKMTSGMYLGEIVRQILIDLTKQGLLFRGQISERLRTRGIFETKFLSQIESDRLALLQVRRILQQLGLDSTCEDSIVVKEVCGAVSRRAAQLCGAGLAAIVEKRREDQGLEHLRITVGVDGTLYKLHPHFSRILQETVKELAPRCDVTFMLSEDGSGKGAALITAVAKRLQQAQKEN

Row | Compound | inhibition
1 | O=C1NC(=S)N(c2ccc(F)cc2)C(=O)/C1=C\c1ccoc1 | 55.2% (active)
2 | CC[C@H](C)/C=C(C)/C=C/C1=CC2=C(Cl)C(=O)[C@@](C)(OC(C)=O)C(=O)C2=CO1 | 45.8% (active)
3 | COC(=O)C[C@]1(C(=O)OC)CN(C#N)N(c2ccc(Cl)cc2)C12c1ccccc1-c1ccccc12 | 62.4% (active)
4 | Cc1cccc(N2C(=O)NC(=O)/C(=C\c3ccc4c(c3)CCCN4Cc3ccccc3)C2=O)c1 | 45.2% (active)
5 | CC(=NNC(=S)N1CC2CCC(CC2)C1)c1nccs1 | -42.1%
6 | CCN(CC)CCCNC(=O)c1c(O)c2ccccc2n(Cc2ccccc2)c1=O | -37.1%
7 | COC(=O)C1=C(C(=O)OC)SC2(S1)C(C(=O)OC)=C(C(=O)OC)Sc1c2ssc1=O | -88.9%
8 | COC(=O)[C@@H]1[C@@H](C(=O)OC)C2(c3ccccc3-c3ccccc32)N(c2ccc(Cl)cc2)N1C#N | 43.1% (active)
9 | COc1cc2c(cc1OC)-c1c(OC)c(OC)c(OC)c3ccnc(c13)C2=O | 57.5% (active)
10 | CCOC(=O)c1c(-n2c(C)cc(C=C3C(=O)NC(=S)NC3=O)c2C)sc2c1CCCC2 | 61% (active)
11 | COC(=O)C1CN(C#N)N(c2ccc(Cl)cc2)C12c1ccccc1-c1ccccc12 (stereo not given) | 73.6% (active)
12 | Cc1cccc(N2C(=O)NC(=O)/C(=C\c3cc(C)n(-c4sc5c(c4C#N)CCCC5)c3C)C2=O)c1C | 54.9% (active)
13 | Nc1c(Br)cc2c3c(cccc13)-c1ccccc1-2 | 51.2% (active)
14 | Cc1cc(/C=C2\C(=O)NC(=O)N(c3ccc(Cl)cc3)C2=O)c(C)n1-c1sc2c(c1C#N)CCCC2 | 56.4% (active)
15 | Cn1c(=O)c2c(nc(N/N=C/c3c(O)n(C4CCCCC4)c(=S)[nH]c3=O)n2C)n(C)c1=O | -49.5%
16 | CC(=O)OC1C2(CC3N4C(=O)C5(CO)SSC4(CC31O)C(=O)N5C)OC(C)C(C)(C)C2=O (stereo not given) | -77%
17 | Cc1ccc(N2C(=O)NC(=O)/C(=C\c3cc(C)n(-c4sc5c(c4C#N)CCCC5)c3C)C2=O)cc1 | 77.3% (active)
18 | O=c1c2ccccc2[se]n1-c1ccccc1 | 5.01% (active)
19 | Cc1ccc2c(C)c3ccc4ccccc4c3c[n+]2c1 | -65.5%
20 | COc1ccc(OC)c(N2C(=O)/C(=C/c3ccco3)C(=O)NC2=S)c1 | 77.4% (active)
